The panel holds about 79,000 compounds, 15% with a hit somewhere; the sample as a whole holds those more often. A number with no mark means an inactive call. The source made the active and inactive calls. Cut-off read from the data, not from the text of the source: active = growth inhibition above about 70%; inactive = the rest.
Legend:
[1] = NCI Yeast Anticancer Drug Screen. Data for the rad50 strain (AID 155);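 note: 0% = growth of vehicle-only cultures of the same strain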; settings: S. cerevisiae rad50 strain growth inhibition, active compounds read high
Procedure, shortened: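 Compounds were tested on a yeast strain with an engineered DNA damage repair alteration; the reported value is growth inhibition normalised to vehicle treatment.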

[2] = NCI Yeast Anticancer Drug Screen. Data for the mec2-1 strain (AID 157); settings: S. cerevisiae mec2-1 strain, active compounds read high
Procedure, shortened: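 Growth inhibition is read against vehicle-treated controls after compound exposure of the mec2-1 yeast strain, which is defective in DNA damage repair or cell cycle control.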

[3] = NCI Yeast Anticancer Drug Screen. Data for the sgs1 mgt1 strain (AID 161);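 note: 0% = growth of cultures given vehicle only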; settings: S. cerevisiae sgs1 mgt1 strain, active compounds read high
Procedure, shortened: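 Growth of a repair-deficient yeast mutant was monitored after compound treatment and expressed as inhibition relative to vehicle-treated cultures.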

[4] = NCI Yeast Anticancer Drug Screen. Data for the cln2 rad14 strain (AID 165);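 note: 0% = growth equal to vehicle treated cultures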; settings: S. cerevisiae cln2 rad14 strain, active compounds read high
Procedure, shortened: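 Growth inhibition, relative to vehicle-treated controls, is the read-out. The test organism is a yeast strain with defined genetic alterations, cln2 rad14.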

[5] = NCI Yeast Anticancer Drug Screen. Data for the bub3 strain (AID 167); settings: S. cerevisiae bub3 mutant strain, active compounds read high
Procedure, shortened: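 Growth of a checkpoint-deficient yeast mutant is measured after compound exposure. Values represent inhibition relative to vehicle.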

[6] = NCI Yeast Anticancer Drug Screen. Data for the mlh1 rad18 strain (AID 175); settings: S. cerevisiae mlh1 rad18 strain growth inhibition, active compounds read high
Procedure, shortened: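 Cells of a genetically altered yeast strain, deficient in DNA damage repair, were treated with compound. Their growth was then compared with that of vehicle-treated cultures to give inhibition.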

[7] = at 5.0 µM (retest, dose inferred, filed as 0.5)
[8] = at 50.0 µM (retest, dose inferred, filed as 5.0)

SMILES	growth inhibition [1, 7]	growth inhibition [1, 8]	growth inhibition ([1]; at 50.0 µM)	growth inhibition [2, 7]	growth inhibition [2, 8]	growth inhibition ([2]; at 50.0 µM)	growth inhibition [3, 7]	growth inhibition [3, 8]	growth inhibition ([3]; at 50.0 µM)	growth inhibition [4, 7]	growth inhibition [4, 8]	growth inhibition ([4]; at 50.0 µM)	growth inhibition [5, 7]	growth inhibition [5, 8]	growth inhibition ([5]; at 50.0 µM)	growth inhibition [6, 7]	growth inhibition [6, 8]	growth inhibition ([6]; at 50.0 µM)
CC1(C)C2CCC(C2)C1OC(=O)c1ccccc1C(=O)O (configuration not stated)	-7%	11%	1.45%	-2%	0%	12.9%	-5%	6%	-6.05%	10%	15%	76.2% (active)	-2%	26%	71% (active)	-21%	6%	32.7%
O=C1C=C(Br)C(=O)C12CCc1ccccc12 (configuration not stated)	99% (active)	99% (active)	99.7% (active)	100% (active)	99% (active)	99.8% (active)	93% (active)	100% (active)	99.5% (active)	99% (active)	99% (active)	99.3% (active)	99% (active)	99% (active)	99.6% (active)	99% (active)	99% (active)	99.5% (active)
Nc1nc(-c2ccccc2)nc(Cl)c1I	0%	17%	74.7% (active)	-3%	24%	28.9%	3%	43%	78% (active)	3%	21%	15.6%	-10%	16%	-5.25%	-4%	21%	81.4% (active)
CCC(C)NCCNc1cc(OC)cc2cccnc12 (configuration not stated)	10%	13%	42.9%	1%	0%	27%	7%	10%	21%	16%	-5%	-26.6%	-1%	-1%	35%	10%	33%	51.1%
COc1ccc(Cc2nc3ccccc3s2)cc1OC	42%	98% (active)	90.3% (active)	39%	99% (active)	92.8% (active)	61%	99% (active)	93.7% (active)	42%	97% (active)	91.9% (active)	51%	99% (active)	92.6% (active)	73% (active)	99% (active)	91.8% (active)
COc1cccc(C2c3cc4c(cc3OC(N3CCCC3)C2C)OCO4)c1 (configuration not stated)	-16%	74% (active)	85.2% (active)	-34%	82% (active)	82% (active)	-27%	54%	77.8% (active)	-15%	67%	76.3% (active)	-30%	88% (active)	85% (active)	-32%	72% (active)	80.1% (active)
O=C1/C(=C/c2ccccc2Cl)COc2ccccc21	30%	97% (active)	91.5% (active)	-15%	98% (active)	93.9% (active)	15%	97% (active)	90.7% (active)	20%	97% (active)	90.8% (active)	32%	98% (active)	90.7% (active)	-25%	97% (active)	90.2% (active)
COc1ccc2c(c1)C1(C)CCCC(C)(C(=O)O)C1C(Br)C2=O (configuration not stated)	6%	91% (active)	69.8%	20%	98% (active)	46.6%	-12%	97% (active)	84% (active)	-8%	96% (active)	37.4%	6%	96% (active)	35.2%	21%	96% (active)	72.2% (active)
CCOC(=O)CNC(=O)CNC(=O)CNC(c1ccccc1)(c1ccccc1)c1ccccc1	-8%	56%	66.5%	41%	69%	60.3%	-13%	81% (active)	55.1%	-10%	26%	68.8%	-1%	61%	38.4%	15%	83% (active)	63.7%
OC1(c2ccccc2)CN(CCl)CC(c2ccccc2)O1 (configuration not stated)	-2%	7%	-10.6%	0%	2%	17.3%	-1%	7%	46%	12%	15%	10.4%	2%	6%	71.8% (active)	-2%	7%	47.4%
Nc1ccc2ccccc2c1N=Cc1ccccc1[N+](=O)[O-]	-3%	72% (active)	85.8% (active)	-10%	90% (active)	29.8%	5%	92% (active)	96.8% (active)	-9%	54%	-40.1%	15%	85% (active)	30.2%	11%	91% (active)	84.3% (active)
O=C1C(CCl)=CS(=O)(=O)c2ccccc21	10%	99% (active)	99.1% (active)	17%	99% (active)	99.3% (active)	16%	99% (active)	99.2% (active)	5%	99% (active)	99.3% (active)	4%	99% (active)	99.3% (active)	36%	99% (active)	99.2% (active)
Cc1cccc2c1C(=O)N(CC[P+](c1ccccc1)(c1ccccc1)c1ccccc1)C2=O	77% (active)	85% (active)	58.1%	58%	87% (active)	70.3% (active)	70% (active)	93% (active)	61.9%	58%	91% (active)	35.3%	80% (active)	95% (active)	70.5% (active)	64%	86% (active)	67.9%
C=Cc1ccccc1C1(O)C=CC(OC)(OC)C=C1	17%	25%	44%	11%	16%	7.1%	12%	14%	34.5%	17%	31%	-2.15%	8%	9%	44.2%	21%	32%	15.2%
C=CC(=O)N1C/C(=C\c2ccccc2)C(=O)/C(=C/c2ccccc2)C1	44%	75% (active)	73.8% (active)	37%	80% (active)	80.2% (active)	49%	90% (active)	71.7% (active)	39%	58%	48.2%	40%	87% (active)	78.5% (active)	50%	94% (active)	84.7% (active)
O=C(n1c2ccccc2c2n[nH]c(=S)nc21)C(F)(F)F	1%	-6%	82.7% (active)	0%	-2%	39.1%	-3%	-2%	83.5% (active)	-2%	-2%	25.3%	3%	-1%	52.8%	-5%	0%	89.3% (active)
O=C(OC1CC2CC1C1CC=CC21)c1ccccc1 (configuration not stated)	-3%	-3%	-5.55%	-6%	2%	10.9%	-8%	1%	-3.8%	-5%	-24%	-4.4%	46%	68%	21.9%	-5%	-3%	-3.95%
O=c1ccc2nc3ccccc3ccc-2c1	-159%	-139%	23%	-53%	-55%	15.2%	-61%	-64%	18.3%	-46%	-58%	20.6%	-63%	-79%	62%	-117%	-110%	62.5%
Oc1[nH]c2ccccc2c1N=NC(=S)NCc1ccccn1	9%	99% (active)	77.4% (active)	2%	99% (active)	86.3% (active)	22%	98% (active)	90.9% (active)	31%	99% (active)	90.5% (active)	3%	99% (active)	90.8% (active)	26%	99% (active)	91.8% (active)

— PubChem BioAssay (NCI)
